Source: PubChem
Tau fluor counter – counter-screen for tau fibril formation inhibitors; tau K18 P301L Alexa594 fluorescence, heparin fibrillization; Potency, µM (top dose mostly 57.7 µM); 0.93% of 280,000 active; AID 1463; also: nearly all actives have a fitted effect of over 55% in size
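Human tau K18 P301L (15 uM unlabeled, 0.24 uM Alexa 594-labeled) in 100 mM sodium acetate pH 7 with 20 uM heparin, 6 hr at 37 C. ThT 30 uM added, 1 hr ambient; Alexa 594 FP and total fluorescence read at 555/632 nm.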
TexasRed fluor – counter-screen for TRb-SRC2 inhibitors: fluorescence interference; TRb/SRC2 Texas Red total fluorescence interference; Potency, µM (series often up to 106 µM); 0.29% of 280,000 active; active = well fitted curve in either direction with a large enough effect; inconclusive = small, poorly fitted or top-dose-only effect
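Human TRβ ligand-binding domain (0.6 uM) and Texas Red SRC2 peptide (20 nM) in Tris buffer with 1 uM T3 and 5% DMSO were incubated with pinned compound for 5 hr at ambient temperature. Total fluorescence was computed as S + 2P (555/632 nm).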
KDM4E inh – JMJD2E (human) inhibition. B2RXH2. JMJD2E catalytic domain, FDH-coupled NADH fluorescence (FDH is formaldehyde dehydrogenase). 1.6% of 230,000 active. Potency, µM (doses to about 57.1 µM), usual class: inhibitors; active = well fitted inhibition curve with a large enough effect, not every such curve was filed as active; inconclusive = small, poorly fitted or top-dose-only effect, or another doubt; inactive = no such curve, though single readings can be large or run the other way; also: nearly all actives have a fitted effect of over 50% in size
TRb SRC2 PPI – disrupts binding of human TR beta to SRC2. P10828. TRbeta-SRC2 peptide binding, fluorescence polarization; receptor liganded with 1 µM T3. Potency, µM (highest dose often 106 µM), usual class: inhibitors. 0.065% of 280,000 active; also: nearly all actives have a fitted effect of over 50% in size
Target sequence (P10828 whole entry, looked up): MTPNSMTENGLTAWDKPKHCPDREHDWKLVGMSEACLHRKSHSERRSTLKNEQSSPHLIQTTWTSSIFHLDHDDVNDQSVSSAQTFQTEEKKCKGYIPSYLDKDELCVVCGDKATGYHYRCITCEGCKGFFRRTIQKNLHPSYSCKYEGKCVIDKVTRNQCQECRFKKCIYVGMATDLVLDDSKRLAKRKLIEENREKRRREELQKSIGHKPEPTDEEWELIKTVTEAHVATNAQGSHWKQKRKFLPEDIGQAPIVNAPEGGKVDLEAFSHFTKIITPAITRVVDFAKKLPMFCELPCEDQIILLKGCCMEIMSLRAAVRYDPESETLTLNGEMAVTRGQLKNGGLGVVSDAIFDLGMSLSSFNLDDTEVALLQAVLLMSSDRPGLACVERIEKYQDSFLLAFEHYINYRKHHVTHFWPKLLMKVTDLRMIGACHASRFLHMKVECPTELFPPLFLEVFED
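A fluorescence polarization screen tested compounds at multiple concentrations against complex formation between 0.6 uM TRb ligand-binding domain and 20 nM Texas Red SRC2 peptide, with 1 uM T3 present; readout after 5 hr.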
Tau fibril FP – tau fibrillization inhibition (FP); Potency, µM (highest dose often 57.7 µM), actives largely listed as inhibitors; AID 1468; P10636; 0.39% of 280,000 active; K18 P301L tau heparin fibrillization, Alexa594 FP, 6 h; also: nearly all actives have a fitted effect of over 55% in size
Target sequence (P10636 561-689 P618L limits assumed): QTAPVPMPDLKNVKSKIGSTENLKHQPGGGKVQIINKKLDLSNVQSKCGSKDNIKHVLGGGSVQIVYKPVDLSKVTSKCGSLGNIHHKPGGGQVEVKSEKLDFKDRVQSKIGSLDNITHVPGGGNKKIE
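Human tau K18 […] P301L fragment, 15 uM unlabeled plus 0.24 uM Alexa 594-labeled tau (final), with compound and 20 uM heparin in 100 mM sodium acetate pH 7; 6 hr at 37 C, then Alexa 594 FP read.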
Tau fibril ThT – blocks human tau fibril formation measured by thioflavin T; P10636; recombinant tau K18 P301L (four-repeat tau fragment), heparin-induced fibrillization, ThT fluorescence; Potency, µM (titrated, usually from 57.4 µM), hits mostly inhibitors; 2.1% of 270,000 active; AID 1460; also: nearly all actives have a fitted effect of over 55% in size
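Heparin-induced fibrillization of the P301L-mutant K18 repeat-domain fragment of human tau was followed by ThT binding in quantitative high-throughput format.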
A number is an active result; n = inactive; u = inconclusive; x = no result given; [ ] = dose if it differs, or a comment. An excerpt weighted towards active compounds, which were near 3.5% of everything screened. Unless noted, calls follow the shape of the dose curve; as a rule, active = well fitted curve in the direction sought with a large enough effect; inconclusive = small, poorly fitted or top-dose-only effect, or another doubt; inactive = no such curve, though single readings can be large; an effect the other way counts as inactive or inconclusive.

SMILES	Tau fluor counter	TexasRed fluor	KDM4E inh	TRb SRC2 PPI	Tau fibril FP	Tau fibril ThT
Cc1nn2c(-c3ccco3)ccnc2c1-c1ccc(Cl)cc1	n	n	x	n	u	u
Cn1ccnc1C(=O)c1cccc([N+](=O)[O-])c1	n	n	n	n	n	n
O=C(Nc1nnc(S(=O)(=O)N2CCCCC2)s1)c1ccc(F)cc1	u	100µM[quencher]	x	n	n	4.47µM
Cc1c(C(=O)N2CCCCCC2)oc2ccccc12	n	n	n	n	n	n
COc1ccc(N=N/C(C(C)=O)=C(/C)O)cc1	n	n	n	n	n	16µM
C#CCOCCOCCOCCNc1nc(N2CCN(C(=O)[C@H](Cc3cc4ccccc4[nH]3)n3cc([C@@H](N)C(C)CC)nn3)CC2)nc(N2CCN(C(=O)[C@H](CCCCN)n3cc([C@@H](N)CC(C)C)nn3)CC2)n1 (some centres not stated)	n	n	n	n	n	u
NCCCC[C@H]1CNC(=S)N1CCCCC1CCCCC1	n	n	n	n	n	n
N#CCC(=O)Nc1ccc(C(=O)NCc2ccccn2)cc1	n	n	n	n	n	n
O=c1c(-c2cccc([N+](=O)[O-])c2)[n+]([O-])c2ccccc2n1O	n	n	22µM	n	n	n
CC(=O)c1ccc2c(c1)C1C=CCC1C(c1ccncc1)N2 (configuration not stated)	u	n	u	n	u	14µM
CCOC(=O)c1ccc(N2C(=O)c3n[nH]c(-c4ccco4)c3C2c2ccc(OC)cc2OC)cc1 (configuration not stated)	u	n	x	n	u	n
CCCn1cc(S(=O)(=O)c2ccc(C)c(C)c2)c(=O)c2cc(F)c(N3CCCCC3)cc21	n	282µM[quencher]	x	n	n	n
CCN1C(=O)/C(=C2\SC(=S)N(NC(=O)c3ccccc3O)C2=O)c2ccccc21	20µM[quencher]	n	25.1µM	n	u	20µM
O=C1/C(=C/c2cccc([N+](=O)[O-])c2)CCc2ccccc21	u	n	n	n	n	25µM
CC(=O)Nc1ccc(NC(=O)C/C(C)=N/NC(=O)C(=O)N2CCCC2)cc1	n	n	n	n	n	n
CSCC[C@H](NC(=O)[C@H](Cc1ccccc1)NC[C@@H](NC[C@@H](N)CS)C(C)C)C(=O)O	n	n	x	n	u	25µM
CCOc1cc(/C=N/NC(=O)c2ccc(-c3csc(Nc4ccc(C)cc4)n3)cc2)ccc1OCC(=O)O	u	n	u	n	n	2.82µM
Cc1ccc(NC(=O)CSc2ncc(S(=O)(=O)c3ccccc3)c(=O)[nH]2)cc1C	n	0.0003µM[quencher]	u	n	n	n
CCN(CC)CCCNC(=O)c1cn(CCOC)c(=O)c2c1c1ccccc1n2C	n	n	u	n	n	n
O=C1OC(c2ccccc2)=C/C1=C/c1cccs1	u	n	u	n	u	3.2µM
COc1ccc(-c2cc(C(F)F)n3ncc(C(=O)Nc4ccc(C(=O)N5CCOCC5)cc4)c3n2)cc1	n	n	u	n	n	n
O=C(Nc1cnn(Cc2c(Cl)cccc2Cl)c1)c1ccc([N+](=O)[O-])cc1	25.1µM[quencher]	n	n	n	u	n
CN(/N=C/c1cc([N+](=O)[O-])ccc1O)c1ccccc1	n	n	n	n	n	u
O=C(Nc1ccc(Cl)cc1)c1cc2c(-c3ccccc3)nn(-c3ccccc3)c2s1	n	n	x	n	25.1µM	n
CCCOc1cc(C)nc(-c2ccccc2O)n1	u	n	n	n	n	16µM
SMILES	Tau fluor counter	TexasRed fluor	KDM4E inh	TRb SRC2 PPI	Tau fibril FP	Tau fibril ThT
CCCCC1=CC2=C(c3ccco3)C(=O)C(C)(OC(=O)c3ccc(OC)cc3)C(=O)C2=CN1CCCCO (configuration not stated)	n[11.6 µM]	n[11.2 µM]	n[11.4 µM]	n[11.2 µM]	n[11.6 µM]	u
CC(=O)N1C(C)(C)CC(=NOS(=O)(=O)c2ccccc2)CC1(C)C	n	n	n	n	n	n
COc1cc(/C=N/Nc2ccc(F)cc2F)cc(OC)c1O	u	n	7.9µM	n	n	u
CCCOc1ccc(CNC(=O)Cn2ncc3ccccc32)cc1	n	n	n	n	n	n
CSc1ccc(CNC(=O)C2CCN(c3nc4ccccc4nc3C(F)(F)F)CC2)cc1	n	n	x	n	n	n
O=C(CCn1cccc1)NCc1ccc2c(c1)OCO2	n	n	n	n	n	n
Cc1ccc(CNC(=O)Cc2coc3cc(C)cc(C)c23)cc1	n	4.47µM[quencher]	x	u	n	u
COc1ccc(C(=O)c2sc(Nc3cc(Cl)ccc3C)nc2N)cc1OC	u	n	x	n	u	u
O=C(c1ccc2ccccc2c1)N1CCN(c2ccc(C(F)(F)F)cn2)CC1	n	n	n	n	n	n
CCc1nnc(SC(CC)C(=O)NCCOC)c2cc3occc3n12 (configuration not stated)	n	n	x	n	n	u
COc1ccc(/C=C/C(=O)Nc2ccc3nc4c(c(Nc5ccc(OC)c(OC)c5)c3c2)CCCC4)cc1	15.8µM[quencher]	n	x	n	n	25.1µM
N#C/C(=C\c1cc(Cl)c(OCc2ccc(Cl)cc2)c(Cl)c1)C(N)=O	n	n	n	n	n	u
Cc1cc(C(=O)N/N=C/c2cccc([N+](=O)[O-])c2O)n[nH]1	n	n	13µM	n	n	14µM
Cc1c(Br)c([N+](=O)[O-])nn1CCCC(=O)NC(C)c1ccccc1 (configuration not stated)	n	n	n	n	n	n
O=C(/C=C/c1ccco1)Nc1ccc(C(=O)N2CCOCC2)cc1	n	n	n	n	n	n
COc1cccc(/C=N/NC(=O)c2cc3cc([N+](=O)[O-])ccc3s2)c1O	u	n	u	n	n	2.24µM
COC(=O)c1ccccc1-c1ccc(C(c2c(C)[nH][nH]c2=O)c2c(C)[nH][nH]c2=O)o1	n	n	n	n	n	n
CC(=O)Oc1ccc2c(=O)c(Oc3ccccc3)coc2c1OC(C)=O	n	n	3.55µM	n	n	u
Cc1ccc(C(=O)NNC(=O)Cc2csc(-c3csc(C)n3)n2)cc1	n	n	n	n	n	n
COc1cccc(-c2ccc(C#N)c(=O)[nH]2)c1	n	n	u	n	n	n
N#Cc1cc2c(nc1Cl)CCCC2	n	n	n	n	n	n
CCc1ccc2c(Cl)c(C(=O)N/N=C/c3c[nH]c4ccccc34)sc2c1	11µM[quencher]	n	n	n	u	10µM
CCOc1ccc(-n2c(=O)cc(N3CCN(c4ccccc4)CC3)[nH]c2=O)cc1	n	n	n	n	n	n
COc1ccc(OCC(O)CNc2ccc(Br)cc2)cc1 (configuration not stated)	18µM[quencher]	n	n	n	n	u
C/C(=N\NC(=O)c1ccc(-c2ccccc2)cc1)C1C(=O)c2ccccc2C1=O	n	n	u	n	n[2.34 µM]	n
Cc1[nH]c2ccccc2c1CN1CCC(Cc2ccccc2)CC1	n	n	25µM	n	n	u
CCC(=O)N1CCN(c2ccc(NC(=O)c3ccc(N4CCCC4)c([N+](=O)[O-])c3)cc2)CC1	n	n	n	n	n	0.63µM
